High-throughput results deposited in PubChem by National Center for Advancing Translational Sciences (NCATS).
VP16 counter: VP16 counterscreen qHTS for inhibitors of ROR gamma transcriptional activity | Drosophila S2 Gal4-VP16 UAS-luciferase, luminescence, 20 h | Potency, µM (doses to about 53.6 µM), usual class: inhibitors | 310,000 compounds, 3.5% hits | AID 2546, 2010;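 note: Gal4-VP16 expression switched on by copper sulfate through the metallothionein promoter; nearly all actives have a fitted effect of over 50% in size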
ATXN2 expr inh: Primary qHTS for Inhibitors of ATXN expression; HEK-293 ATXN2-luciferase reporter, luminescence, 24 h; Potency, µM (titrated, usually from 57 µM), actives largely listed as inhibitors; 360,000 compounds, 0.72% hits; note: nearly all actives have a fitted effect of over 55% in size
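qHTS (up to 57 uM final) was run with 24 h compound exposure of reporter cells at 37 °C. Each well was multiplexed: SteadyGlo luminescence measured ATXN2-luciferase expression after a fluorogenic Gly-Phe-AFC viability readout (25 uM final).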
HepG2 viability: qHTS for Inhibitors of TGF-b: Cytotox Counterscreen; HepG2 CAGA-GFP viability, ATP luminescence, 18 h; Potency, µM (top dose mostly 46.1 µM), hits mostly cytotoxic; 410,000 compounds, 0.76% hits; AID 588856, 2011
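CellTiter-Glo luminescence gave cytotoxicity after 18 hours at 37 degrees C. The cells were HepG2 CAGA-GFP in 1% FBS DMEM, stimulated with 500 pg/mL TGF-beta after compound addition. %Activity was normalised to no-cell wells (complete cell-killing) and DMSO (no toxicity), and curves were fitted and classified.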
ATXN viability: Viability Counterscreen for Primary qHTS for Inhibitors of ATXN expression. Potency, µM (titrated, usually from 56.7 µM), usual class: cytotoxic. 400,000 compounds, 0.49% hits. S2 cells (HEK-293 line with an ATXN2-luciferase reporter) viability, CellTiter-Fluor protease fluorescence, 24 h; note: nearly all actives have a fitted effect of over 40% in size
TGFb inhibitor: qHTS for Inhibitors of TGF-b. HepG2 CAGA-GFP TGF-b/SMAD3 reporter, GFP fluorescence, 18 h; TGF-beta stimulated, 500 pg/mL final. 410,000 compounds, 1.2% hits. Potency, µM (titrated, usually from 46.1 µM), most hits filed as inhibitors. AID 588855, 2011; note: nearly all actives have a fitted effect of over 65% in size
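HEPG2 CAGA-GFP, 1000 cells/well; 2 h settle, 37 C; cpd via pin tool; TGF-b 500 pg/mL final; 18 h, 37 C; GFP imaging ex488/em500-530; %Activity normalised to -TGF-b and +DMSO controls; CRC fit, curve class.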
RORgamma inh: qHTS for inhibitors of ROR gamma transcriptional activity; Nuclear receptor ROR-gamma (Mus musculus), P51450; Drosophila S2 Gal4-RORgamma UAS-luciferase reporter, 20 h; Potency, µM (series often up to 53.6 µM), most hits filed as inhibitors; 310,000 compounds, 5.4% hits; note: nearly all actives have a fitted effect of over 60% in size
Target sequence (P51450 whole entry, looked up, the tested form may be a part): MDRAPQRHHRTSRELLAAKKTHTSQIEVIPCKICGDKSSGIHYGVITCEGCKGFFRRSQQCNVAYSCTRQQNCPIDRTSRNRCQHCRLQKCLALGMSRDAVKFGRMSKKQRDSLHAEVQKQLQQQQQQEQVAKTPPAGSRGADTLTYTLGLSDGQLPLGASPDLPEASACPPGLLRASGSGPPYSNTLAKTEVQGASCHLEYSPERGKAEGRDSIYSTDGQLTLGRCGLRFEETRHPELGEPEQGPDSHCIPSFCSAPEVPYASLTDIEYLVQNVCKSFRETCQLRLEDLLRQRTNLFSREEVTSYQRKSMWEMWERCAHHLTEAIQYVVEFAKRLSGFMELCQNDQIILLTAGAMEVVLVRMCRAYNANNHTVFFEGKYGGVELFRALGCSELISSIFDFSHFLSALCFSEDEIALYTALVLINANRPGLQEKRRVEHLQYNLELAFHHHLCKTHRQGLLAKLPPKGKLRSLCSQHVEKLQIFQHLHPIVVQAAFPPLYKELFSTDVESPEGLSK
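Read-out: Photinus luciferase luminescence; inhibitors lower reporter signal. Insect Schneider cells with Gal4-ROR gamma fusion under metallothionein promoter, UAS reporter; 700 uM final copper sulfate induction, 20 hr, ambient temperature.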
A number is an active result; – = inactive; ? = inconclusive; · = no result given; [ ] = remark or other dose. A selection: hits, their analogues and other compounds. The true share with any hit is near 6.3%. Calls come from the whole dose curve; as a rule, active = well fitted curve in the direction sought with a large enough effect; inconclusive = small, poorly fitted or top-dose-only effect, or another doubt; inactive = no such curve, though single readings can be large; an effect the other way counts as inactive or inconclusive.

SMILES | VP16 counter | ATXN2 expr inh | HepG2 viability | ATXN viability | TGFb inhibitor | RORgamma inh
Cc1cc(C(=O)N=Nc2c(O)n(C(C)C)c3ccccc23)n[nH]1 | ? | – | – | – | – | 11µM
O=C(Nc1ccccc1)c1nn(-c2ccccc2)c(=O)cc1C(F)(F)F | – | – | – | – | – | –
Cn1[nH]c(-c2ccccc2)c(/C=N/O)c1=O | 0.89µM | –[11.3 µM] | – | ? | – | 3.5µM
Oc1ccc(C[C@H]2CNCCN2CCc2cc(C(F)(F)F)cc(C(F)(F)F)c2)cc1 | · | ? | – | · | ? | ·
COc1ccc(C(=O)Nc2ccc3nc4c(c(Nc5ccccc5OC)c3c2)CCCC4)c(OC)c1 | · | – | – | ? | – | ·
O=C1CSC(=S)N1/N=C/c1cccc(C(F)(F)F)c1 | ? | – | – | – | – | 7.94µM
CNC(=S)NCCc1ccccc1 | – | – | – | – | – | –
COc1c(C)cccc1C(=O)Nc1ccc(-c2nc3ccccc3s2)c(Cl)c1 | · | – | – | – | – | ·
Cc1ccc(-c2n[nH]c(=S)n2/N=C/c2sccc2C)cc1 | – | – | – | – | – | ?
CCCOc1ccc(/C=N/Nc2cc(N3CCOCC3)ncn2)c(O)c1 | 17.8µM | · | – | – | – | ?
COc1ccc(NC(=O)Nc2cccc([N+](=O)[O-])c2)cc1Cl | ? | – | – | ? | ? | –
C[N+]1(CC(=O)c2ccc(Cl)c(Cl)c2)CCOCC1 | · | · | – | · | – | ·
CCCC(=O)NC(Nc1cc(C(F)(F)F)ccc1Cl)C(Cl)(Cl)Cl (centres undefined) | 10µM | – | – | – | ? | ?
CCCCC/C=C/C1=CC(=O)C[C@H](c2ccc(OC)c(OC)c2)C1 | · | 22µM | – | ? | ? | ·
C=CCn1c(SCC(=O)NCc2ccco2)nnc1-c1cccc(N(C)C)c1 | · | · | – | · | ? | ·
N/C(=N\c1nc2ccccc2o1)NC(=O)/C=C/c1ccccc1 | – | – | – | – | – | –
CC(=O)C(C(C)=O)c1c(Cl)c(O)c(O)c2c(C(=O)c3ccccc3)coc12 | ? | 25µM | – | ? | ? | 16µM
CC(C)Oc1cc(F)ccc1-c1cc(C(=O)NCCc2ccncc2)[nH]n1 | · | – | – | – | – | ·
COc1cc(NC(=S)NCc2ccco2)cc(OC)c1 | –[0.365 µM] | – | – | – | – | 5.6µM
COc1ccc(C(=O)Nc2ccc3nc4c(c(Nc5ccc(OC)c(OC)c5)c3c2)CCCC4)c(OC)c1 | · | ? | – | 28µM | ? | ·
COc1ccccc1CNC(=O)C1CCN(c2nc3ccc(Cl)cc3[nH]2)CC1 | · | · | – | · | – | ·
CC(C)c1nnc(NC(=O)c2nc(S(=O)(=O)Cc3ccccc3F)ncc2Cl)s1 | 3.55µM | 10µM | – | 7.08µM | 12.6µM | 7.94µM
COc1cccc(CNC(=S)NC2CCCC2)c1 | 10µM | – | – | – | – | 10µM
COc1cc2nc(N(CCCN(C)C)C(=O)c3ccc(S(=O)(=O)N4CCc5ccccc54)cc3)sc2cc1OC | · | – | – | – | – | ·
COCc1ccc(CN2Cc3ccccc3OC(c3ccccc3OC)C2)o1 (centres undefined) | · | · | · | – | · | ·
Cc1cc2ncn(C3CC(=O)N(Cc4ccccc4)C3=O)c2cc1C (centres undefined) | · | – | – | – | – | –[0.365 µM]
N#C/C(=N\Nc1cccc([N+](=O)[O-])c1)C(=O)c1ccc(Br)cc1 | 5.01µM | 9.47µM | – | ? | 6.31µM | 4.47µM
NC(=O)C1CCN(Cc2nc3cc(Cl)ccc3c(=O)[nH]2)CC1 | – | – | – | – | – | –
CSc1cc(-c2ccc(Cl)cc2)c(C(=O)NN)s1 | ? | – | – | – | – | 11.2µM
